This note sets out measurements from article PMC7862700, “An all-to-all approach to the identification of sequence-specific readers for epigenetic DNA modifications on cytosine”.

Holding throughout (experiment): DAPPL (digital affinity profiling via proximity ligation, sequencing); 10 mM Tris-HCl pH 7.5, 50 mM NaCl, 1 mM DTT, 4% glycerol, room temperature, 30 min; GST-TFs on glutathione beads, 16-mer random dsDNA library, 0.1% formaldehyde crosslink after washing; high values mean tight binding
One assay concerns the target T1, FEV (Homo sapiens, UniProt Q99581 1-238).
T1 sequence: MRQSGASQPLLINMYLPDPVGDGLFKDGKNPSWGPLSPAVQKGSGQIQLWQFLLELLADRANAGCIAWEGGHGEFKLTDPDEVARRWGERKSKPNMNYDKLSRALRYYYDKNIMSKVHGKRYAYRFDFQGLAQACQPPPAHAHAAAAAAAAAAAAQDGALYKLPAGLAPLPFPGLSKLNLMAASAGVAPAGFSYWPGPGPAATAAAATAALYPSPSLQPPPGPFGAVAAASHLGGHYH
The note with it: protein: recombinant; tags: N-terminal GST; dsDNA, one strand shown. In a few lines: (§1)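 Human transcription factors were made in yeast as GST fusions, captured on glutathione beads and barcoded with DNA. With a tag-only sample included, the pool was incubated with 200 nmole of a random double-stranded 16-mer DNA library in Tris/NaCl/DTT/glycerol buffer at room temperature for 30 min, then crosslinked with 0.1% formaldehyde after washing, ligated by proximity, amplified and sequenced. For binding signal, each hexamer's read frequency for a factor is divided by its frequency for the tag-only sample.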

Another assay has as its target ETV5 (Homo sapiens, UniProt P41161 1-510). The note with it: protein: recombinant; tags: N-terminal GST; dsDNA, one strand shown. In a few lines:
as §1

The target of another assay is HSF1 (Homo sapiens, UniProt Q00613 1-529). The settings on record: protein: recombinant; tags: N-terminal GST; chain copies: 3; dsDNA, one strand shown. The gist of the method:
as §1

For the next assay, the target named is T2, SPIC (Homo sapiens, UniProt Q8N5J4 1-248).
T2 sequence: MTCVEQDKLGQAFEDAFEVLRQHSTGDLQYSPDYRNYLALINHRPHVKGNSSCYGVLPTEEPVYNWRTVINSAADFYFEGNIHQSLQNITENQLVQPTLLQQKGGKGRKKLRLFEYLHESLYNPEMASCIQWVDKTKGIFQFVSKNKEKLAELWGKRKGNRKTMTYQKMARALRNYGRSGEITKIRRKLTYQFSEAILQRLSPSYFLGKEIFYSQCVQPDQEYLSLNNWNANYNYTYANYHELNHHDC
The note with it: protein: recombinant; tags: N-terminal GST; dsDNA, one strand shown. In a few lines: as §1

In the next assay the target is ELF4 (Homo sapiens, UniProt Q99607 1-663). The note with it: protein: recombinant; tags: N-terminal GST; dsDNA, one strand shown. In a few lines:
as §1

The target in a further assay is T3, ELK4 (Homo sapiens, UniProt P28324-2 1-405).
T3 sequence: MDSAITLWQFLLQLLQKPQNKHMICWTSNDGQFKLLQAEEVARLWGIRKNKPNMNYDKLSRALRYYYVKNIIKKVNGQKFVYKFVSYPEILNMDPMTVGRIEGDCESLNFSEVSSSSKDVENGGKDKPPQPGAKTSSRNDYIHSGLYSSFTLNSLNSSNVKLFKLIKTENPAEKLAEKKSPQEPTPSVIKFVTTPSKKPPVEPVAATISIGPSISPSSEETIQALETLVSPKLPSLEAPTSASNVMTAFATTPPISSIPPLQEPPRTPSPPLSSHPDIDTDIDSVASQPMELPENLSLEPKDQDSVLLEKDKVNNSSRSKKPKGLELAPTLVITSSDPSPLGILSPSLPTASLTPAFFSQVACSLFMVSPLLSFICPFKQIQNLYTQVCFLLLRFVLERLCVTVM
The note with it: protein: recombinant; tags: N-terminal GST; dsDNA, one strand shown. In a few lines:
as §1

A further assay addresses T4, ETV2 (Homo sapiens, UniProt O00321 1-342).
T4 sequence: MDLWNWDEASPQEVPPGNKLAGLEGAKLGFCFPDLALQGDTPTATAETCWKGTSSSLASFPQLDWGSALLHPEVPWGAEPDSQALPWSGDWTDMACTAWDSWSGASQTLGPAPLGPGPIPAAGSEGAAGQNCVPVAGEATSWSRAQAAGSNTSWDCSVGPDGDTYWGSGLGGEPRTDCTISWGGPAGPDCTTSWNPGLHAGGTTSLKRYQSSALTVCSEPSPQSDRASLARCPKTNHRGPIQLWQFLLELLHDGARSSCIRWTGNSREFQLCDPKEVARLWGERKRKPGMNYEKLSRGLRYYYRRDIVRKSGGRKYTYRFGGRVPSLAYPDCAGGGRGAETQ
The settings on record: protein: recombinant; tags: N-terminal GST; dsDNA, one strand shown. In a few lines:
as §1

In the next assay the target is T5, ELF3 (Homo sapiens, UniProt P78545 1-371).
T5 sequence: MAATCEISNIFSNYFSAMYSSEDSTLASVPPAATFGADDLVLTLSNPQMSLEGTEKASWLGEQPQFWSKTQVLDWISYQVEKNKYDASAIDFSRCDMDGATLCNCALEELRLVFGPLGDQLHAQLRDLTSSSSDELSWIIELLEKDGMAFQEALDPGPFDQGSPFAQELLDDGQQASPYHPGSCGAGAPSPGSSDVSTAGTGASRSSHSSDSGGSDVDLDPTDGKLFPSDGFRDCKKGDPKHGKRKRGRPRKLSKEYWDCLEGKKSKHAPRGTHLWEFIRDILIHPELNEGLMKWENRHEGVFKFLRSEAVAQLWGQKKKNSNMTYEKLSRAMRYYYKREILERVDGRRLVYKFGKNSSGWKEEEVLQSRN
The settings on record: protein: recombinant; tags: N-terminal GST; dsDNA, one strand shown. The gist of the method:
as §1

For the next assay, the target named is CRX (Homo sapiens, UniProt O43186 1-299). The note with it: protein: recombinant; tags: N-terminal GST; dsDNA, one strand shown. The gist of the method:
as §1

The target in a further assay is ETV1 (Homo sapiens, UniProt P50549 1-477). The note with it: protein: recombinant; tags: N-terminal GST; dsDNA, one strand shown. In a few lines:
as §1

For a further assay, the target named is T6, ERF (Homo sapiens, UniProt P50548 1-548).
T6 sequence: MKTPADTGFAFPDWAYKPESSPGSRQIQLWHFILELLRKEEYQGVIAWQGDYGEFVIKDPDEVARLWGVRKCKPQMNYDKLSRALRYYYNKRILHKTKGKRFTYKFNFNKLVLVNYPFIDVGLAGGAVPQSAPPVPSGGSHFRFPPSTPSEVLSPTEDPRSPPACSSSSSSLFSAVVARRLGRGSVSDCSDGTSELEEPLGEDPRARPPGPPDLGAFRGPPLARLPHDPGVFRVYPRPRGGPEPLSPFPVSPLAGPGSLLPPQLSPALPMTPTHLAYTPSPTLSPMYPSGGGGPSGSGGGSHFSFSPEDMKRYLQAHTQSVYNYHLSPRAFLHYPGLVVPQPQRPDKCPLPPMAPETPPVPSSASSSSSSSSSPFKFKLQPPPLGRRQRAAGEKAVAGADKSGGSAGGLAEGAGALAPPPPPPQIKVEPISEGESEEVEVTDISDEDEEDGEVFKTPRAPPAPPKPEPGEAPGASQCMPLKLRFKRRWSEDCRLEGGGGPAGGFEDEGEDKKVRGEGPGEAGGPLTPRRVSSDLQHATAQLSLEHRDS
The note with it: protein: recombinant; tags: N-terminal GST; dsDNA, one strand shown. The gist of the method: as §1

For the next assay, the target named is T7, ETV3L (Homo sapiens, UniProt Q6ZN32 1-361).
T7 sequence: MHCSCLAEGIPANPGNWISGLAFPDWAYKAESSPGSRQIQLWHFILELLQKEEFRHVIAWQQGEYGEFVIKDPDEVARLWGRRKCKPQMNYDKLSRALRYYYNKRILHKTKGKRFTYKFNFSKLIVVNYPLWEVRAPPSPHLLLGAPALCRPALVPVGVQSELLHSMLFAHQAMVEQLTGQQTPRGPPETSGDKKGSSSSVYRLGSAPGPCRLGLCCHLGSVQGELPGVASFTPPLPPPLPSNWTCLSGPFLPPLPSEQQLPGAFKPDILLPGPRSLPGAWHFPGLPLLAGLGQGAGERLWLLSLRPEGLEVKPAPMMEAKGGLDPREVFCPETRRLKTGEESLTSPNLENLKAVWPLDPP
The settings on record: protein: recombinant; tags: N-terminal GST; dsDNA, one strand shown. In a few lines:
as §1

In the next assay the target is T8, ETS2 (Homo sapiens, UniProt P15036 1-469).
T8 sequence: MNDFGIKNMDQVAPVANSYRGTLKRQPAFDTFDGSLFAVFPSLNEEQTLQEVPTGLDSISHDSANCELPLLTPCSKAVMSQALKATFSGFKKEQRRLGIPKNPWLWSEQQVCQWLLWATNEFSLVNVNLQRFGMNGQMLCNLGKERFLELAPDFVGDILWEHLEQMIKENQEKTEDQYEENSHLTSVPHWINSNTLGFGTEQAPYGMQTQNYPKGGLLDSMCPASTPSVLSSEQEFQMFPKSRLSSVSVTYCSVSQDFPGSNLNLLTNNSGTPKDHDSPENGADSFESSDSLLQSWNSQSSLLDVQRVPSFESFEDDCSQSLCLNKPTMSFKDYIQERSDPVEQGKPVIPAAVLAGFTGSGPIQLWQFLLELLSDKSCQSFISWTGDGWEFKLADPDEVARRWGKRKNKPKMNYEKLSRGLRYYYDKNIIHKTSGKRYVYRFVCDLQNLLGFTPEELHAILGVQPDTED
The note with it: protein: recombinant; tags: N-terminal GST; dsDNA, one strand shown. The gist of the method: as §1

For a further assay, the target named is T9, SPDEF (Homo sapiens, UniProt O95238 1-335).
T9 sequence: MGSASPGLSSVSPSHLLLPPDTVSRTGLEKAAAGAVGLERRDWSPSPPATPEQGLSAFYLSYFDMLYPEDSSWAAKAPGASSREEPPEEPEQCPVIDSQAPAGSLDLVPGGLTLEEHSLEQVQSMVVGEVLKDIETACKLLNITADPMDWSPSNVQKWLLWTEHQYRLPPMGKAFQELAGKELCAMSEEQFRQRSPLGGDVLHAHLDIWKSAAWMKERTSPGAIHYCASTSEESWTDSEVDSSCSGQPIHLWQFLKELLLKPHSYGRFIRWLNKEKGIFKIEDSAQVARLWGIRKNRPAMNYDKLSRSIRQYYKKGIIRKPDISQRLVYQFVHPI
The settings on record: protein: recombinant; tags: N-terminal GST; dsDNA, one strand shown. The gist of the method: as §1

Another assay addresses T10, ETV7 (Homo sapiens, UniProt Q9Y603 1-341).
T10 sequence: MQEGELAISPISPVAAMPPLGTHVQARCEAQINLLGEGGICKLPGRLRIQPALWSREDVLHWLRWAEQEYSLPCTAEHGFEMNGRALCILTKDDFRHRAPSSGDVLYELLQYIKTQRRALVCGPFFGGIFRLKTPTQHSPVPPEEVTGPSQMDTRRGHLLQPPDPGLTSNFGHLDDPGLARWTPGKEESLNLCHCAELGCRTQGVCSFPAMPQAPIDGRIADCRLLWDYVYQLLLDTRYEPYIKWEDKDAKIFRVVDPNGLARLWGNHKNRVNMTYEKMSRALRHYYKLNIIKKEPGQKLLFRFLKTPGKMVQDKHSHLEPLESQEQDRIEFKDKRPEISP
The note with it: protein: recombinant; tags: N-terminal GST; dsDNA, one strand shown. In a few lines:
as §1

For another assay, the target named is T11, ELF5 (Homo sapiens, UniProt Q9UKW6-2 1-255).
T11 sequence: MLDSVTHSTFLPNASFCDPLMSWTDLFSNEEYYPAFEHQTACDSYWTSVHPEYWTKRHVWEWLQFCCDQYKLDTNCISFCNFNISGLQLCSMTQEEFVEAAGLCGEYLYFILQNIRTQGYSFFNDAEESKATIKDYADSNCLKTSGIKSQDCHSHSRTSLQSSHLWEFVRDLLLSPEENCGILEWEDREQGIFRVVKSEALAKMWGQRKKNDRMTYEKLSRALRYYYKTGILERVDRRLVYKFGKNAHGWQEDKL
The settings on record: protein: recombinant; tags: N-terminal GST; dsDNA, one strand shown. In a few lines:
as §1

Another assay has as its target T12, ETV3 (Homo sapiens, UniProt P41162-2 1-143).
T12 sequence: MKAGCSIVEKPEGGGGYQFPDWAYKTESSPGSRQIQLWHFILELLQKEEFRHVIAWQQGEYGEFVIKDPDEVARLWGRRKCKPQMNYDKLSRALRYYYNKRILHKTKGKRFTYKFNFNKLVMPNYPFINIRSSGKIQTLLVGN
The settings on record: protein: recombinant; tags: N-terminal GST; dsDNA, one strand shown. The gist of the method:
as §1

The target in the next assay is ETV6 (Homo sapiens, UniProt P41212 1-452). The note with it: protein: recombinant; tags: N-terminal GST; dsDNA, one strand shown. The gist of the method:
as §1

Sequence of ELF4 (Q99607 whole entry): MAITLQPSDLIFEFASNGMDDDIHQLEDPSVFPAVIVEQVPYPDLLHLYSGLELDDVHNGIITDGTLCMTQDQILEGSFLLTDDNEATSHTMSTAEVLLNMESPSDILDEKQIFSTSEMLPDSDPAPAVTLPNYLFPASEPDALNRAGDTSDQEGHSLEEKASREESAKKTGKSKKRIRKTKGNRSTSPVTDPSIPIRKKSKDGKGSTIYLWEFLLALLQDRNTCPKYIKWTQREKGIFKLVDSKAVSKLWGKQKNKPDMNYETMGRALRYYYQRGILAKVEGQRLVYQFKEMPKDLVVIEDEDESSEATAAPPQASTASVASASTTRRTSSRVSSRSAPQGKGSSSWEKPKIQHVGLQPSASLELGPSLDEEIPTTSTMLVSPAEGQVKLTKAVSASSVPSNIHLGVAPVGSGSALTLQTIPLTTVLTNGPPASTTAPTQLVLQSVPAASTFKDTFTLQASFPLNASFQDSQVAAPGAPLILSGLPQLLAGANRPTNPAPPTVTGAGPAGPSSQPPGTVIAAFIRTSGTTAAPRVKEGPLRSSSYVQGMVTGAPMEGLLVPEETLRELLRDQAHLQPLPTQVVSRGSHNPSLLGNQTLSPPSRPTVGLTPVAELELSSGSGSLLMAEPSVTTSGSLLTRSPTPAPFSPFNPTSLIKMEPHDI
Sequence of CRX (O43186 whole entry): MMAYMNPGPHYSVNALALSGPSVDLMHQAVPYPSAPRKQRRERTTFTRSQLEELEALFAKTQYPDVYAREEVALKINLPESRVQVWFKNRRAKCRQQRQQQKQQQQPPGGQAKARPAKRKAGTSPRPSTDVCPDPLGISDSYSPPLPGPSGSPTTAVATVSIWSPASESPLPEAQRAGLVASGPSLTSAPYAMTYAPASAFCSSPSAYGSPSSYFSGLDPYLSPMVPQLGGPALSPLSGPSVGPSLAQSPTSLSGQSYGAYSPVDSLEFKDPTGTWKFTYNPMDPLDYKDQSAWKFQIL
Sequence of ETV5 (P41161 whole entry): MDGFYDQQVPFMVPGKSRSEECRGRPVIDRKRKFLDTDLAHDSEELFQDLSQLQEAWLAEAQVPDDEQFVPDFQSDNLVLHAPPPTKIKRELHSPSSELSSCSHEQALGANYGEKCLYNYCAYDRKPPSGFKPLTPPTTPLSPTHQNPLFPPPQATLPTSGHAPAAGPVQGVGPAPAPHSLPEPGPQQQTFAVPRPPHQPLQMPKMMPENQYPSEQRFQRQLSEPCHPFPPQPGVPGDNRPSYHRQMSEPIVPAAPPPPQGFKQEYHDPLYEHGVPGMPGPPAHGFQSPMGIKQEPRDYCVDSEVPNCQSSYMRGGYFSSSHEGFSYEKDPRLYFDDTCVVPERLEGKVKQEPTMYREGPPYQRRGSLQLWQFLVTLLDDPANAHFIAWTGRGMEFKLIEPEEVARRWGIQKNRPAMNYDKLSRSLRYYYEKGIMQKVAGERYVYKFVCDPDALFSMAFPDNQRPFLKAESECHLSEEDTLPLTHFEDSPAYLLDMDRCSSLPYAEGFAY
Sequence of ETV1 (P50549 whole entry): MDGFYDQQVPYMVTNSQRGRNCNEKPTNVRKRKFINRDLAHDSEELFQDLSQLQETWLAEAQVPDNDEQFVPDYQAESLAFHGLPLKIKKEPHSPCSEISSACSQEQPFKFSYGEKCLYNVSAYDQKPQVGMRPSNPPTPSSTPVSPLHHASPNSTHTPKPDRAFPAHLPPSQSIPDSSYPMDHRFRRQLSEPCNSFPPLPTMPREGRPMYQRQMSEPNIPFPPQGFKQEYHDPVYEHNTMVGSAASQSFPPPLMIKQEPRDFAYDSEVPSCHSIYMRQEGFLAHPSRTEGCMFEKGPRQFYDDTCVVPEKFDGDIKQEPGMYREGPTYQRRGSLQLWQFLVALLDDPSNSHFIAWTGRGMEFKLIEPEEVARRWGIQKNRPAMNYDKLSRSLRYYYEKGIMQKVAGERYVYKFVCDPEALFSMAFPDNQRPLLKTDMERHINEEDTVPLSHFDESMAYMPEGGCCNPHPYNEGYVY
Sequence of ETV6 (P41212 whole entry): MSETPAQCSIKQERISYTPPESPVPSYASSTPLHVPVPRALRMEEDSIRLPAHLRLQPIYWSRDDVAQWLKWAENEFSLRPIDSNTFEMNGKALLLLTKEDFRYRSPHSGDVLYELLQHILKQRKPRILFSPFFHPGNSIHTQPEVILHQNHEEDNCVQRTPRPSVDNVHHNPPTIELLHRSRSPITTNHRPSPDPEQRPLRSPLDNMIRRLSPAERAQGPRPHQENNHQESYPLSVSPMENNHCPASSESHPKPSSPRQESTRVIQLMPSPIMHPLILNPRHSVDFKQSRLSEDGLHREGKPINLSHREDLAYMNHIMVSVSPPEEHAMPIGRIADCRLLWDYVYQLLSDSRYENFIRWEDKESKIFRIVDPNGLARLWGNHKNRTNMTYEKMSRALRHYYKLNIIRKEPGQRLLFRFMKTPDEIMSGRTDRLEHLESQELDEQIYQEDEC
Sequence of HSF1 (Q00613 whole entry): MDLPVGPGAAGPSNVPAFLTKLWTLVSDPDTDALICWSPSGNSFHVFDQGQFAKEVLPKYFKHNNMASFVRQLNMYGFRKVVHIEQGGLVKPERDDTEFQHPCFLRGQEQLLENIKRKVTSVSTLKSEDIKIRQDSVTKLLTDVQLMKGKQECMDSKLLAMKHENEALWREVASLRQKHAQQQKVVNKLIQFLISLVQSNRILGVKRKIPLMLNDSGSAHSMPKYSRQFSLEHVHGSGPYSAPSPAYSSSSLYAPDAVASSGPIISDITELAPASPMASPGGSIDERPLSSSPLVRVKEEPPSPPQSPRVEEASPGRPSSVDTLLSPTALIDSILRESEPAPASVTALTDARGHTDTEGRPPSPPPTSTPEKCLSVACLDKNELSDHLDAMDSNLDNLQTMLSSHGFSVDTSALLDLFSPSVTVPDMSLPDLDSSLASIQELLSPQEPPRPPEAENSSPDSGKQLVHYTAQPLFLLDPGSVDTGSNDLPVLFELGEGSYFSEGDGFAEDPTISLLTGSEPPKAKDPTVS

Turning to AACCCC, the binding signal was 1.24 fold enrichment (6-mer frequency, TF over GST control) with FEV; 1.14 fold enrichment (6-mer frequency, TF over GST control) with ETV5; 1.03 fold enrichment (6-mer frequency, TF over GST control) with HSF1; 1.33 fold enrichment (6-mer frequency, TF over GST control) in the assay with SPIC; 1.29 fold enrichment (6-mer frequency, TF over GST control) with ELF4; 1.36 fold enrichment (6-mer frequency, TF over GST control) with ELK4. Moreover, the binding signal is 1.18 fold enrichment (6-mer frequency, TF over GST control) with ETV2; 1.22 fold enrichment (6-mer frequency, TF over GST control) in the assay with ELF3; 1.21 fold enrichment (6-mer frequency, TF over GST control) with CRX; 1.08 fold enrichment (6-mer frequency, TF over GST control) in the assay with ETV1; 1.03 fold enrichment (6-mer frequency, TF over GST control) with ERF; 1.18 fold enrichment (6-mer frequency, TF over GST control) with ETV3L. In addition, the binding signal in the assay with ETS2 is 1.21 fold enrichment (6-mer frequency, TF over GST control); with SPDEF, 1.14 fold enrichment (6-mer frequency, TF over GST control); with ETV7, 1.11 fold enrichment (6-mer frequency, TF over GST control); in the assay with ELF5 it was 1.13 fold enrichment (6-mer frequency, TF over GST control); with ETV3 it was 1.07 fold enrichment (6-mer frequency, TF over GST control); with ETV6, 1.18 fold enrichment (6-mer frequency, TF over GST control).
